According to PubChem BioAssay AID1986 (Sanford-Burnham Center for Chemical Genomics, 2009):
Screen size: about 290,000 compounds; about 890 (0.31%) were called active. Rule as the data show it: active = inhibition mostly above about 52% (no sharp cut-off); inactive = mostly below about 76%. Many of the other results were omitted from the sample, so actives are more common in it than they were.

Test: cell-free HIV fusion peptide-binding blockers – biochemical, uHTS, fluorescence dequenching, primary screen (AID 1986)
Details: 30 min, stronger effect = higher value
[1] = measured here: repeat confirmation average inhibition, at 18.6 µM

Row | Structure (SMILES) | inhibition (at 20 µM) | inhibition [1]
1 | CNC(C(=O)c1ccccc1)C(OC)c1cccc([N+](=O)[O-])c1 (configuration not stated) | 1.8% (inactive) | 
2 | O=C(N=Nc1c(O)[nH]c(=O)[nH]c1=O)C1COc2cc3ccccc3cc2O1 (configuration not stated) | 4.2% (inactive) | 
3 | COc1ccc(CN2CCN(Cc3ccccc3)CC2)c(OC)c1 | -1.2% (inactive) | 
4 | COc1cc(CC2(CCc3ccncc3)C(=O)N(C)C(=O)N(C)C2=O)cc(OC)c1OC | 2.3% (inactive) | 
5 | CN1/C(=C\C=Nc2ccccc2)C(C)(C)c2ccccc21 | 0.8% (inactive) | 
6 | CCN1/C(=C\C=C\C2=[N+](CC)c3ccccc3C2(C)C)C(C)(C)c2ccccc21 | 0.5% (inactive) | 
7 | O=C(c1cccnc1)C1CCCN(Cc2nc(-c3cnccn3)no2)C1 (configuration not stated) | -0.9% (inactive) | 
8 | CCOc1ccc(N2C(=O)/C(=C/c3ccco3)C(=O)NC2=S)cc1 | 31.9% (inactive) | 
9 | CN1CCC(N2CC3CC(C2)c2cccc(=O)n2C3)CC1 (configuration not stated) | 1.9% (inactive) | 
10 | Cc1cc(=O)oc2cc3c(cc12)CCCN3 | 0.7% (inactive) | 
11 | COc1ccc(/C=C2/C(=O)N(Cc3ccco3)C(=O)N(C(C)C)C2=O)cc1 | 9% (inactive) | 
12 | O=C(C1CCCN(S(=O)(=O)c2cccc3nsnc23)C1)N1CCC2(CC1)OCCO2 (configuration not stated) | -1.1% (inactive) | 
13 | C=CCn1c(O)c(C(C)=NCCCn2ccnc2)c(=O)[nH]c1=O | 0.6% (inactive) | 
14 | COc1ccc(N2C(=O)NC(=O)/C(=C/c3ccc([N+](=O)[O-])s3)C2=O)cc1 | 35.4% (inactive) | 
15 | CCN(CC)c1ccc(CN(C)CCc2ccc(OC)c(OC)c2)cc1 | 0.5% (inactive) | 
16 | CN1/C(=C\C=C\C2=[N+](C)c3ccc4ccccc4c3C2(C)C)C(C)(C)c2ccccc21 | 65.1% (active) | 90.9%
17 | Cc1cc(Cl)ccc1C(=O)C1CCCN(Cc2ccon2)C1 (configuration not stated) | -1.3% (inactive) | 
18 | COc1cccc(CN2CC=C(c3ccc(F)cc3)CC2)c1 | 2.3% (inactive) | 
19 | CCOP(=O)(OCC)C(O)c1ccc(Br)cc1 (configuration not stated) | -1% (inactive) | 
20 | Cn1cc(C=C(C#N)C#N)c2ccccc21 | 72.4% (active) | 90.2%
21 | Cc1cccc(N2C(=O)NC(=O)/C(=C\c3cc(C)n(-c4sc5c(c4C#N)CCCC5)c3C)C2=O)c1C | 22% (inactive) | 
22 | CN1C(=O)C(=Cc2ccc(N3CCCCCC3)cc2)C(=O)N(C)C1=O | 16.5% (inactive) | 
23 | Cc1ccccc1N1C(=O)NC(=O)/C(=C\c2ccc3c(c2)CCCN3Cc2ccccc2)C1=O | 15.8% (inactive) | 
24 | C=CCN1C(=O)/C(=C/c2cccs2)C(=O)NC1=S | 15.5% (inactive) | 
25 | CN1CCN(c2ccc([N+](=O)[O-])c(SCCO)c2)CC1 | -0.1% (inactive) | 

Row | Structure (SMILES) | inhibition (at 20 µM) | inhibition [1]
26 | O/N=C1/C(=C\c2ccccc2)N2CCC1CC2 | 9.6% (inactive) | 
27 | NCCc1c[nH]c2ccc(OCc3ccccc3)cc12 | -1.2% (inactive) | 
28 | Cc1cccc(N2C(=O)NC(=O)/C(=C\C=C\c3ccco3)C2=O)c1 | 98.4% (active) | 
29 | Cc1cccc(N2C(=O)NC(=O)/C(=C\c3ccc4c(c3)CCCN4Cc3ccccc3)C2=O)c1 | 48.8% (inactive) | 
30 | Cc1cc(C)cc(N2C(=O)NC(=O)/C(=C\C=C\c3ccco3)C2=O)c1 | 108% (inactive) | 13.9%
31 | COc1ccc(/C=C2/C(=O)NC(=O)N(Cc3ccco3)C2=O)cc1 | 50.2% (active) | 
32 | COc1ccc(NC(=O)CN2C3CCC2CC(O)(c2cccnc2)C3)cc1OC (configuration not stated) | -0.5% (inactive) | 
33 | Cc1cccc(N=Nc2ccc(N(C)C)cc2)c1 | -1.7% (inactive) | 
34 | CC1=C2C3OC(=O)C(C)C3CC[C@@]2(C)C=CC1=O (some centres not stated) | -0.7% (inactive) | 
35 | COc1ccccc1/C=N/N=C(/N)N[N+](=O)[O-] | 2.7% (inactive) | 
36 | C=C1N2CCC(CC2)C1(O)c1ccccc1C (configuration not stated) | 1.2% (inactive) | 
37 | COc1ccc(OC(=O)N(C)C)c(CN(C)C)c1 | 0.5% (inactive) | 
38 | O=C1NC(=S)N(Cc2ccco2)C(=O)/C1=C\c1cccs1 | 67.5% (active) | 
39 | CCN(CC)C(=O)c1ccc(NC(=O)CN2CCc3cc(OC)c(OC)cc3C2)cc1 | -1.3% (inactive) | 
40 | CN1C(=O)NC(=O)/C(=C/c2ccc([N+](=O)[O-])o2)C1=O | 27.7% (inactive) | 
41 | CCC(C)n1c(O)c(C=NCC2CCCO2)c(=O)[nH]c1=S (configuration not stated) | -0.8% (inactive) | 
42 | COc1cc(C)c(CN2CC=C(c3ccc(F)cc3)CC2)cc1C | -1.1% (inactive) | 
43 | CCOC(=O)c1nc2ccccc2c(=O)n1-c1ccc(C)cc1 | 0.5% (inactive) | 
44 | CNCCc1ccc(OC)c(OC)c1 | -0.5% (inactive) | 
45 | CCOC(=O)c1c(/N=C/C2C(=O)NC(=O)NC2=O)sc2c1CCC2 | 6.8% (inactive) | 
46 | CCOC(=O)c1c(/N=C/C2C(=O)NC(=S)NC2=O)sc(C)c1C | 30.3% (inactive) | 
47 | COCCOC(=O)C1=C(C)OC(N)=C(C(=O)OC)C12C(=O)Nc1ccccc12 (configuration not stated) | -2% (inactive) | 
48 | CCN(CC)c1ccc(/C=C2/C(=O)NC(=O)N(Cc3ccco3)C2=O)cc1 | 84.2% (active) | 
49 | COc1ccc(N2C(=O)NC(=O)/C(=C\c3ccc([N+](=O)[O-])s3)C2=O)cc1 | 56.4% (active) | 
